# Measured values as given in PubChem BioAssay AID651702 (NMMLSC, 2012).
# Among all 360,000 compounds or so, about 2,400 (0.67%) were called active. The sample holds actives, similar compounds and a random draw of the others, so the mix is not that of the screen.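 Rule for the calls: active = inhibition above about 55% (limit read from the data); inconclusive = no clear call, values can overlap the other calls; inactive = the rest.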
# Experiment: LAMP-1 surface exposure blockers, TALL-104 cells – cell-based, flow cytometry, MLPCN library, primary screen (AID 651702)
# Details: TALL-104 LAMP-1 surface exposure, at 10 µM, hits give high values, cells stimulated with thapsigargin and PMA
row,SMILES,inhibition
1,Cc1c(C)c2ccc(OCC(=O)N3CCN(c4cccc(Cl)c4)CC3)cc2oc1=O,-2.4% (inactive)
2,OCCC1CN(Cc2cccn2-c2nccs2)CCN1CCc1ccccc1 (configuration not stated),1.1% (inactive)
3,O=C(CNC(=O)N1CC(=O)Nc2ccccc21)Nc1ccc(Br)cc1F,4.6% (inactive)
4,CC(Nc1nc(C(F)(F)F)nc2ccccc12)c1cccs1 (configuration not stated),-9.6% (inactive)
5,COc1cc(OC)c2c(-c3cccc(-c4cccc(N)c4)c3)cc(=O)oc2c1,4.4% (inactive)
6,CC1C(=O)Nc2ccccc2N1C(=O)c1ccc(F)cc1F (configuration not stated),-3.6% (inactive)
7,O=C(Nc1ccc(Cl)cc1)Nc1nnc(/C=C/c2ccccc2)s1,70.9% (active)
8,CC(=O)OCC(=O)C1(O)CCC2C3CC(C)C4=CC(=O)CCC4(C)C3C(O)CC21C (configuration not stated),-8.4% (inactive)
9,COc1cccc(CNc2nc(NCc3ccccc3OC)nc3ccsc23)c1,73.8% (active)
10,CSCC(NS(=O)(=O)c1ccc(C)cc1)C(=O)O (configuration not stated),1.8% (inactive)
11,CCc1oc(-c2ccc(OC)cc2)c(C(=O)OCCCCCO)c1C(C)OCCO (configuration not stated),3.7% (inactive)
12,O=C(CC1C(=O)NCCN1Cc1ccc(-c2ccccc2)cc1)NCC1CCOCC1 (configuration not stated),1.1% (inactive)
13,O=C(NCc1cccnc1)c1ccc(CS(=O)(=O)c2ccc(Br)cc2)o1,2.2% (inactive)
14,Nc1nnc(SCC(=O)OCc2ccc(Cl)c(Cl)c2)s1,-1.6% (inactive)
15,COc1ccc(C2=NS(=O)(=O)N(C)C(C(=O)N(C)Cc3ccccc3)=C2)cc1,-1.2% (inactive)
16,NS(=O)(=O)c1ccc(-c2ccc(/C=C3\SC(=O)NC3=O)o2)cc1,-14.3% (inactive)
17,Cc1cccc(N(CC(=O)Nc2ccc(-c3nc4ccc(C)cc4s3)cc2)S(C)(=O)=O)c1,68% (active)
18,NNC(=O)C1CC(O)CN1S(=O)(=O)c1ccc(Cl)cc1 (configuration not stated),-0.1% (inactive)
19,CC(C)CCN1CCN=C1N(C)C,-1.5% (inactive)
20,CCOC(=O)[C@H]1[C@H]2COc3cc(OC)ccc3[C@@H]2N2C(=O)N(c3ccc(Br)cc3)C(=O)[C@@]12C,-15.5% (inactive)
21,C[C@H](CO)N1C[C@H](C)[C@@H](CN(C)Cc2ccc3c(c2)OCO3)OCc2cnnn2CCCC1=O,2.5% (inactive)

row,SMILES,inhibition
1,O=C1CCC([N+](=O)[O-])C(c2ccccc2Br)N1 (configuration not stated),-1.2% (inactive)
2,O=S(=O)(Nc1ccc(OC(F)(F)F)cc1)c1cccc2nonc12,-6.5% (inactive)
3,CCOC(=O)C1CCN(Cc2c(C(=O)N3CCOCC3)nc3c(C)cccn23)CC1,-2.4% (inactive)
4,COc1ccccc1CNc1nc(Nc2ccccc2Cl)c2sccc2n1,2% (inactive)
5,C=CCC[C@@H](CCCCC)OC(=O)/C=C/[C@@H](O)[C@H](O)C[C@H](O)CC=C,-9.1% (inactive)
6,O=C(CC(n1cncn1)C(Cl)(Cl)Cl)c1ccc([N+](=O)[O-])cc1 (configuration not stated),67.9% (active)
7,COc1ccc(CC(N)c2csc(NC(=O)NC(c3ccccc3)c3ccccc3)n2)cc1 (configuration not stated),11.2% (inactive)
8,CC1=NCCN1S(=O)(=O)c1ccc(Br)c(C)c1,-1.3% (inactive)
9,CCCS(=O)(=O)N1CCC(CCOc2ccccc2)(C(=O)OCC)CC1,-2.2% (inactive)
10,CCOC(=O)C1(CCOc2ccccc2)CCN(Cc2ccc(C#CCCO)cc2)CC1,55.8% (active)
11,CCC(C)CN1C(=O)CN(S(C)(=O)=O)CC1(C)C(=O)Nc1ccc2c(c1)OCCO2 (configuration not stated),-2% (inactive)
12,O=C(Nc1ccccc1)c1cccnc1Nc1ccccc1,99.9% (active)
13,O=C(CSc1ccccc1)Nc1nnc(/C=C/c2ccccc2)s1,-0.2% (inactive)
14,Cc1cc(C)cc(NC(=S)NCCCN2CCOCC2)c1,-0.8% (inactive)
15,COc1cc(/C=C2/C(=O)ON=C2C)ccc1OCc1ccccc1F,60.6% (active)
16,CN(C)CCNC(=O)c1cccc(-c2cnc3c(NC=O)cc(-c4cccc(C(F)(F)F)c4)cn23)c1,39.3% (inactive)
17,COc1cccc(CN(C)CC(O)COC(c2ccccc2)c2ccccc2C)c1 (configuration not stated),60.5% (active)
18,COc1ccc(C23NCCN2C(=O)c2ccccc23)cc1 (configuration not stated),8.9% (inactive)
19,COCCNC(=O)C(c1ccc(O)cc1)N(C(=O)CCC(=O)Nc1nccs1)c1ccc(C)cc1 (configuration not stated),-4.4% (inactive)
20,CCCC(=O)NC(=S)Nc1ccc(CN2CCOCC2)cc1,-6.2% (inactive)
21,CC1(C(=O)NCc2ccccc2)CSCC(=O)N1CCCN1CCOCC1 (configuration not stated),4.3% (inactive)

row,SMILES,inhibition
1,COc1ccc(OC)c(NC(=O)CN(C)CCOc2ccc(Br)cc2)c1,93.7% (active)
2,C=CCn1c(SCC(=O)Nc2ccc(NC(C)=O)cc2)nc2sc(C)c(C)c2c1=O,-3.1% (inactive)
3,Cc1ccc(Nc2cc(=O)n(C3CCCCC3)c(=O)[nH]2)cc1C,-1.1% (inactive)
4,CCN1C(=O)[C@H]2[C@@H](c3ccc(-c4ccc(F)cc4)cc3)N[C@@](Cc3ccccc3)(C(=O)OC)[C@H]2C1=O,97.9% (active)
5,COCCNc1ncnc2c1ncn2[C@H]1CN(Cc2ccc(OC)cc2)C[C@@H](CO)O1,0.2% (inactive)
6,CN1CCN(NC(=O)Nc2ccc(Br)cc2)CC1,-2% (inactive)
7,CCn1nc(C(=O)NNS(=O)(=O)c2cc(/C=C/C(=O)O)cc(OC)c2OC)c2ccccc2c1=O,1.1% (inactive)
8,COc1ccccc1N1CCN(c2ccc([N+](=O)[O-])nc2)CC1,-3.5% (inactive)
9,Cc1nc(SCC(=O)c2ccccc2)c([N+](=O)[O-])[nH]1,0.6% (inactive)
10,Cc1oc(-c2ccccc2Cl)[n+]([O-])c1C,58.5% (active)
11,Cc1cccc(-c2ncc(CN3CCC(CO)(CCCc4ccccc4)CC3)cn2)c1,2.3% (inactive)
12,CCCCCCCCN1C(=O)[C@H](CC(=O)NCc2cccc3ccccc23)C[C@@]2(C(=O)OC)CCCCC=C12,5.4% (inactive)
13,COc1cc(OC)c(C(=O)OC(C)C(=O)Nc2cc(C(F)(F)F)ccc2Cl)cc1OC (configuration not stated),0.8% (inactive)
14,CC(C)CCN1NC2(CCC(C)CC2)NC1=S (configuration not stated),-6.9% (inactive)
15,CCOc1ccc(CCNC(=O)C2CCN(c3ccc(N4CCOCC4)nn3)CC2)cc1OCC,-0.7% (inactive)
16,COc1ccc(S(=O)(=O)N(C)C)cc1NC(=O)COC(=O)c1n[nH]c2ccccc12,-22.7% (inactive)
17,COc1cccc(CNc2ncc(-c3ccccc3)n2C)c1,1% (inactive)
18,O=C(CSc1ccccc1)Nc1cc(Cl)ccc1Oc1ccccc1,-1.8% (inactive)
19,O=C(Cc1csc(Nc2nc(=S)[nH]c3ccccc23)n1)NCCCN1CCN(c2cccc(Cl)c2)CC1,56.9% (active)
20,CC1CCCN(S(=O)(=O)c2ccc(N(C(=O)c3cnccn3)C(C(=O)NC3CCCCC3)c3cccs3)cc2)C1 (configuration not stated),0.9% (inactive)
